Data on 33 compounds can be found in PubChem BioAssay (NCATS).

Results filed as inconclusive are left out. Unmarked numbers belong to inactive results. Activity calls are given as the source filed them. Calls follow the shape of the dose curve; as a rule, active = well fitted inhibition curve with a large enough effect; inconclusive = small, poorly fitted or top-dose-only effect; inactive = flat fitted curve, though single readings scatter. Where a SMILES comes first, the peptide text is derived from it. Bridges are numbered along the chain shown (N, C = ends). [ ]: non-standard residue; d: D form. NMeY = CN[CH](Cc1ccc(O)cc1)C(=O)O

Assay [1] relates to HEK293. Kind of assay: Cytotoxic Profiling of Annotated Libraries Using Quantitative High-Throughput Screening (AID 1296008). Also: potency is read from the fitted curve at half-maximal effect. The note with it: Five cell lines viability, CellTiter-Glo ATP luminescence, 48-72 h; max response: stronger effect = lower value. In a few lines:
(§1)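 Cells exposed to compounds for 48 or 72 hr at 37 degrees Celsius. Viability read as ATP-coupled luminescence with CellTiter-Glo after 10 min at room temperature.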
On the technique in general: Cellular ATP, detected with luciferase, serves as a proxy for viable cell number.

Assay [2] relates to KB-3-1. The description is as above. The following applies: Five cell lines viability, CellTiter-Glo ATP luminescence, 48-72 h; max response: stronger effect = lower value. In outline:
as §1

The test system of assay [3] is NIH3T3. The assay is described as above. The note with it: Five cell lines viability, CellTiter-Glo ATP luminescence, 48-72 h; max response: stronger effect = lower value. In a few lines: as §1
Assay [4] has as its system HaCat. The description is as above. The following applies: Five cell lines viability, CellTiter-Glo ATP luminescence, 48-72 h; max response: stronger effect = lower value. In a few lines: as §1
In assay [5] the test system is MCC-26. The assay is described as follows: qHTS assay to identify novel small-molecules to repurpose for Merkel cell carcinoma treatment (AID 1296009). The following applies: MCC and control cell lines, CellTiter-Glo viability, 72 h; series mostly up to 46 µM. In outline:
(§2)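 CellTiter-Glo luminescence after 72 hr compound exposure at 37 degree celsius gave cell viability. Libraries NPC and MIPE were run as 8- and 11-point dose responses; RLUs normalized to DMSO (negative) and no-cell (cytotoxicity) controls.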
In general terms: Quantitative high-throughput screening tests each substance at several concentrations.

Assay [6] concerns HACAT. The description is as above. The following applies: MCC and control cell lines, CellTiter-Glo viability, 72 h; series mostly up to 44.8 µM. In a few lines: as §2
The subject of assay [7] is HEK293T. The description is as above. The note with it: MCC and control cell lines, CellTiter-Glo viability, 72 h; at 44.8 µM (top of the series) unless noted. In a few lines:
as §2
% is scaled to controls: 0 for no effect and ±100 for the full control effect.
Also: nearly all actives have a fitted effect of over 60% in size.

Consider `N=c1nc2n(cc1F)C1OC(CO)C(O)C1O2` (configuration not stated), for which the Potency in assay [1] was 5.17 µM (active); in assay [3], 2.06 µM (active). For the same compound, in assay [2], the max response is -7.19%.

In the case of `CC1(C)CC(NC(=O)C(=O)Nc2ccc(Br)cc2)CC(C)(C)N1`, the Potency in assay [1] is 4.11 µM (active); in assay [2], 4.61 µM (active).

`Cc1ccccc1-n1c([C@H](C)Nc2nc(N)nc3nc[nH]c23)nc2cccc(C)c2c1=O`: the Potency in assay [1] is 16.4 µM (active). In addition, the max response in assay [2] is -12.5%.

With `CN(C)c1nc(NC2CCC(NC(=O)c3ccc(F)c(F)c3)CC2)nc2ccccc12` (configuration not stated), the Potency in assay [1] was 16.4 µM (active); in assay [2], 23.1 µM (active).

Take `Nc1ccccc1N`: the Potency in assay [1] is 17.2 µM (active). The max response was 3.79% in assay [4] and -4.37% in assay [2]. Moreover, in assay [5], the result was inactive.

As for `Oc1ccc(CNc2ccccc2F)c2cccnc12`, the Potency is 18.4 µM (active) in assay [1] and 5.8 µM (active) in assay [2].

On to `Cc1cccc(C)c1OCc1cc(C(=O)N2CCC(c3ccncc3)CC2)no1`, for which the results for the Potency in assay [1] and in assay [2] were 6.51 µM (active) and 8.2 µM (active), respectively. The max response in assay [3] is -17.2%.

Turning to `CC1(C)CC(=O)C2=C(C1)NC(=S)NC2c1cccc(O)c1` (configuration not stated), the results for the Potency in assay [1] and in assay [2] were 1.16 µM (active) and 0.82 µM (active), respectively.

As to `COc1ccc(-c2ccc3c(N4CCOCC4)nc(N4CC(C)OC(C)C4)nc3n2)cc1CO` (configuration not stated), the Potency in assay [1] was 1.16 µM (active); in assay [2], 1.64 µM (active); in assay [3] it was 1.84 µM (active).

As for `O=C(Nc1ccc(Cl)cc1F)c1ccccc1O`, the values for the Potency in assay [1] and in assay [2] were 16.4 µM (active) and 13 µM (active), respectively.

On to `CCN(CC)c1ccc2c(O)c(C=Nc3ccc(CC(=O)O)c(-c4c5c(nc6ccccc46)CCC(C(=O)NN)C5)c3)c(=O)oc2c1` (configuration not stated), for which the Potency in assay [1] is 11.6 µM (active); in assay [2], 5.8 µM (active).

Take `O=C(c1ccccc1)c1ccc2nc(NC(=O)c3csc(C4CCN(c5ncnc6ccsc56)CC4)n3)[nH]c2c1`: the Potency was 5.17 µM (active) in assay [1] and 8.2 µM (active) in assay [2].

Turning to `Cc1ccc(C(=O)N(CCCN)C(c2nc3cc(Cl)ccc3c(=O)n2Cc2ccccc2)C(C)C)cc1` (configuration not stated), the Potency in assay [1] is 0.0092 µM (active); in assay [2], 0.0082 µM (active).

Take `CNC(=O)c1ccccc1Nc1cc(Nc2ccc(N3CCOCC3)cc2OC)ncc1C(F)(F)F`: the Potency in assay [1] is 6.51 µM (active). For the same compound, the max response in assay [2] is -12.1%.

On to `O=C(O)Cc1cn(C2OCC(O)C(O)C2O[C@@H]2O[C@H](CO)[C@@H](O)[C@H](O)[C@H]2O)c2ccccc12` (some centres not stated), for which the result in assay [4] and in assay [2] was inactive. Further, the max response in assay [3] was 2.49%. In assay [6], the Potency entry was “inactive”.

For the compound `COc1ccc(-c2cnc3ccc(NCc4ccc(S(N)(=O)=O)cc4)nn23)cc1OC`, the outcome in assay [4] was inactive. Also, the max response is -8.36% in assay [2] and -14% in assay [3]. In addition, the Potency entry in assay [6] is “inactive”.

Consider `O=C(/C=C\n1cnc(-c2cc(C(F)(F)F)cc(C(F)(F)F)c2)n1)N1CC(F)(F)C1`, for which the max response in assay [4] is -18.4%. The Potency was 7.31 µM (active) in assay [2] and 1.84 µM (active) in assay [3].

In the case of `CC(Oc1cc(-n2cnc3ccc(CN4CCN(C)CC4)cc32)sc1C(N)=O)c1ccccc1C(F)(F)F` (configuration not stated), the Potency in assay [1] was 1.3 µM (active); in assay [2] it was 0.651 µM (active); in assay [3], 8.2 µM (active).

For `NCc1ccc(Nc2ncc(F)c(Nc3ccccc3)n2)cc1`, the Potency in assay [1] is 20.6 µM (active); in assay [2], 8.2 µM (active); in assay [3] it was 14.6 µM (active).

Regarding `C[C@@]1(O)[C@H](O)[C@@H](CO)O[C@H]1n1ccc(N)nc1=O`, the call in assay [1], in assay [2] and in assay [7] was inactive.

On to `Cc1nc(Nc2n[nH]c3c2CN(C(=O)NC(CN(C)C)c2ccccc2)C3(C)C)c2sccc2n1` (configuration not stated), for which the values for the Potency in assay [1], in assay [2] and in assay [3] were 0.0146 µM (active), 1.84 µM (active) and 8.2 µM (active), respectively.

For the compound `Cc1cc(-c2cc(O)ccc2Cl)cc2nnc(Nc3ccc(OCCN4CCCC4)cc3)nc12`, the figures for the Potency in assay [1], in assay [2] and in assay [3] were 3.26 µM (active), 4.61 µM (active) and 11.6 µM (active), respectively.

Turning to `C#CC[C@H](c1nc2cc(Cl)ccc2c(=O)n1Nc1ccccc1)N(CCCN)C(=O)c1cccc(Cl)c1F`, the Potency in assay [1] is 1.46 µM (active); in assay [2] it was 0.92 µM (active); in assay [3], 10.3 µM (active).

With `O=C(c1cc2c(cc1F)OC(c1ccc(F)cc1)(c1ccc(Cl)cc1Cl)O2)N1CCOCC1` (configuration not stated), the values for the Potency in assay [1] and in assay [2] were 11.6 µM (active) and 13 µM (active), respectively. Besides, the max response in assay [3] was -3.07%.

`CC1=C(C(=O)O[C@@H]2O[C@H](COC3OCC(O)C(O)C3O)[C@@H](O)[C@H](O)[C@H]2O)C(C)(C)CCC1` (some centres not stated): the max response in assay [1] is -9.72%; in assay [2], -5.04%; in assay [3], -7.14%.

For the compound `O=C(c1ccc(/C=C/c2n[nH]c3ccccc23)cc1)N1CCNCC1`, the results for the Potency in assay [1], in assay [2] and in assay [3] were 20.6 µM (active), 5.8 µM (active) and 4.61 µM (active), respectively.

In the case of `COc1cc(C(=O)NC2CCN(C)CC2)c(F)cc1Nc1ncc2c(n1)N(C1CCCC1)CC(F)(F)C(=O)N2C`, the Potency in assay [1] was 0.0184 µM (active); in assay [2], 0.0103 µM (active); in assay [3], 0.82 µM (active).

As for `CCC(C)C1NC(=O)C2CCCN2C(=O)C(NC(C)=O)C(C)OC(=O)C(Cc2ccc(OC)cc2)N(C)C(=O)C2CCCN2C(=O)C(C(C)C)NC1=O` (configuration not stated) (Ac-TPIVP[NMeY](Me); ester 1-C; configuration not given here), the result in assay [4] and in assay [3] was inactive. For the same compound, the max response in assay [2] is -2.69%.

As to `O=C(Nc1ccc(S(=O)(=O)C(F)(F)F)cc1)C1=CCN(c2ncccc2C(F)(F)F)CC1`, the Potency in assay [1] is 8.2 µM (active); in assay [2], 23.1 µM (active); in assay [3], 16.4 µM (active).

As to `C[C@@H]1C[C@H]2O[C@@H]2/C=C\C=C\C(=O)Cc2c(Cl)c(O)cc(O)c2C(=O)O1`, the Potency in assay [1] was 0.0873 µM (active); in assay [2] it was 1.1 µM (active); in assay [3] it was 1.74 µM (active).

In the case of `C=C1C(=O)O[C@@H]2C/C(C)=C\C(=O)/C=C(\C)[C@@H](OC(=O)/C(C)=C\C)[C@H](O)[C@@H]12`, the values for the Potency in assay [1], in assay [2] and in assay [3] were 1.61 µM (active), 11.4 µM (active) and 10.1 µM (active), respectively.

Regarding `Cn1cc(S(=O)(=O)c2ccc(Cl)cc2)c2cccc(N3CCNCC3)c21`, the Potency is 6.51 µM (active) in assay [1], 20.6 µM (active) in assay [2] and 18.4 µM (active) in assay [3].

Consider `O=C(O)/C=C/c1ccc(-c2ccc(O)c(C34CC5CC(CC(C5)C3)C4)c2)cc1`, for which the values for the Potency in assay [1], in assay [2] and in assay [3] were 0.731 µM (active), 2.06 µM (active) and 0.92 µM (active), respectively.
